Bioassay records deposited in PubChem BioAssay by National Center for Advancing Translational Sciences (NCATS).
ALDH1A1 inh: ALDH1A1 (human) enzyme inhibition; P00352; Purified ALDH1A1, NADH fluorescence, propionaldehyde substrate; Potency, µM (titrated, usually from 75.3 µM), actives largely listed as inhibitors; actives 7.3% (n = 220,000)
Target sequence (P00352 whole entry, looked up): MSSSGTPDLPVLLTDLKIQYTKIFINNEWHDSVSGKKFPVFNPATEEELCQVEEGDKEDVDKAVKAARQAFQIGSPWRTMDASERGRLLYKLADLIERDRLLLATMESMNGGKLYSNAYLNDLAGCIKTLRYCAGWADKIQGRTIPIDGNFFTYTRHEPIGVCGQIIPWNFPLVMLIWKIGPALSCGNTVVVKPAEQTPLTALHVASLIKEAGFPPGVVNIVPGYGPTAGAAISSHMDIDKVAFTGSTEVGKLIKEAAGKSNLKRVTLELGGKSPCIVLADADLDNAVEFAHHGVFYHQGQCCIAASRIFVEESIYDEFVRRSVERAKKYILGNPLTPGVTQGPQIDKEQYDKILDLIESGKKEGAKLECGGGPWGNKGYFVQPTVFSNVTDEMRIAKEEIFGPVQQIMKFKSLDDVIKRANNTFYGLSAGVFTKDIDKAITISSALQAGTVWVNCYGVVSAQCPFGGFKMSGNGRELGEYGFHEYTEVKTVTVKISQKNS
IMPase Li cell: membrane-permeable IMPase blocker, potentiated with lithium. CHO-M1 cells, IP1 TR-FRET (IP-One), carbachol + lithium. Potency, µM (doses to about 59.4 µM), hits mostly inhibitors. actives 0.35% (n = 210,000). AID 1457; active means well fitted curve in the direction sought with a large enough effect; inconclusive means small, poorly fitted or top-dose-only effect, or another doubt; inactive means no such curve, though single readings can be large; an effect the other way counts as inactive or inconclusive;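 further: IP1 builds up when IMPase is blocked and the TR-FRET signal falls; nearly all actives have a fitted effect of over 50% in size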
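Test compounds were applied to CHO-M1 cells previously cultured for 16–30 h at 2000 per well. A small lithium amount accompanied them; after 30 min at 37C, IP1 was quantified by TR-FRET.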
PNC assembly inh: blocks assembly of the perinucleolar compartment | activity change (PNC), negative = inhibition, % at 10 µM | PC3M PTB-GFP, PNC prevalence imaging, 16 h; hits give low values | actives 3.1% (n = 140,000);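 active means readout at or below -70, meaning at least 70% loss of cells showing the perinucleolar compartment, a nuclear body marking cancer cells; inconclusive means readout between -30 and a set limit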
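Compounds are pinned in duplicate onto adhered PC3M cells stably expressing GFP-tagged PTB and incubated 16 h at 37 C. Cells are then fixed, nuclei stained with Hoechst, and PNC-positive cells counted.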
ALOX12 inhib: blocks human 12-lipoxygenase activity | Potency, µM (series often up to 57.1 µM), hits mostly inhibitors | purified 12-hLO, xylenol orange hydroperoxide absorbance | actives 0.12% (n = 150,000); active means well fitted curve in the direction sought with a large enough effect; inconclusive means small, poorly fitted or top-dose-only effect, or another doubt; inactive means no such curve, though single readings can be large; an effect the other way counts as inactive or inconclusive; further: nearly all actives have a fitted effect of over 55% in size
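Lipoxygenase turnover measured by absorbance at 573 and 405 nm after Fe-XO development. Human 12hLO 150 nM, arachidonate 40 uM, pH 7.0 Hepes buffer with detergent; 15 min compound preincubation, 30 min reaction.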
HPGD block: inhibitors of human 15-hydroxyprostaglandin dehydrogenase (HPGD) | purified HPGD, NADH fluorescence kinetic, PGE2 substrate | Potency, µM, most hits filed as inhibitors | actives 4.3% (n = 150,000)
Target sequence (P15428 whole entry, looked up): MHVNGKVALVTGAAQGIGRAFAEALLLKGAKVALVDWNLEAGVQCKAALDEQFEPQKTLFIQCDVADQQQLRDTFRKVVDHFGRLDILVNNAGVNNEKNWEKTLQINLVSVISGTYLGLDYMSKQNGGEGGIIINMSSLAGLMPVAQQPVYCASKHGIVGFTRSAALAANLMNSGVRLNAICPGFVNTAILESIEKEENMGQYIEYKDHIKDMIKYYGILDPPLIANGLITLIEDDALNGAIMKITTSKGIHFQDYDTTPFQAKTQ
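NADH formation kinetics: reaction with 30 uM PGE2 and 1 mM NAD+ (final), 20 nM enzyme, Tris-HCl pH 8 with Tween 20, after 15 min compound preincubation at room temperature. Fluorescence change, last versus first of five reads.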
IMPase cell inh: membrane-permeable compound that blocks inositol monophosphatase; AID 901; CHO-M1 cells, IP1 accumulation, HTRF TR-FRET ratio; P97697; inhibition (IP1 accumulation), % at 46.1 µM; 120,000 tested, under 10 active; active means well fitted curve in the direction sought with a large enough effect in the signal ratio, not every such curve was filed as active; inconclusive means small, poorly fitted or top-dose-only effect, or a change in a side signal; inactive means no such curve, though single readings can be large or run the other way; the % refers to the signal ratio;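 further: cells stimulated with carbachol in lithium chloride buffer; higher means more IMPase inhibition seen as more IP1 and lower FRET ratio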
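CHO-M1 cells (CHO stably expressing M1 receptor), compound up to 46 uM final, stimulated with carbachol (50 uM as added) in buffer with 50mM LiCl, pH 7.4, 30 min at 37C. Cytosolic IP1 read by TR-FRET; AC50 from Hill fits.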
Hits are given with their value; – = inactive; ? = inconclusive; · = no result shown; [ ] = remark or other dose. Sampled rows, rich in hits. Any-hit rate of the full collection: about 11%. Unless noted, the call rests on the fitted dose curve; in most records, active means well fitted inhibition curve with a large enough effect (not every such curve was filed as active); inconclusive means small, poorly fitted or top-dose-only effect, or another doubt; inactive means no such curve, though single readings can be large or run the other way.

SMILES	ALDH1A1 inh	IMPase Li cell	PNC assembly inh	ALOX12 inhib	HPGD block	IMPase cell inh
CCCc1nc2oc3c(OC)ncnc3c2c2c1COC(C)(C)C2	0.89µM	–	–	–	–	?
C=CCOC(=O)C1=C[C@@H](c2cn(C(C)=O)c3ccccc23)C[C@@H](OCCCCO)O1	?	–	·	·	·	·
Cc1cc(C(=O)OCC(=O)c2ccc(Br)s2)c(C)o1	?	–	–	–	?	–
COc1ccc(N=c2oc3c(OC)cccc3cc2C(=O)NCc2ccco2)cc1OC	0.35µM	–	–	–	–	–
COc1ccccc1CCn1c(=O)c(-c2cccc(Cl)c2)nc2cncnc21	–	–	·	·	·	·
Cc1ccccc1-n1nnnc1SCc1ncc(-c2ccccc2)o1	10µM	–	–	–	–	–
O=C(CN1C(=O)CCS(=O)(=O)c2ccccc21)Nc1ccc2c(c1)OCCO2	–	–	-100.0	–	–	–
CC1=CSC2=NC(=O)/C(=C\c3cccn3-c3ccccc3)C(=N)N12	22µM	–	–	–	–	·
Cc1cc(S(=O)(=O)Nc2ccc3c(c2)COC3=O)ccc1F	?	–	·	·	·	·
Cc1cc(C(=O)NCCc2ccc(S(=O)(=O)NC(=O)NN3CCCCCC3)cc2)no1	–	–	·	–[0.00818 µM]	–	·
COC(=O)NC(CC(C)=O)c1ccco1 (stereo not given)	–[13.5 µM]	·	·	·	·	·
COC(=O)[C@@]1(Cc2ccc(OC)cc2)[C@H]2c3cc(C(=O)N(C)C)n(Cc4ccc(C(F)(F)F)nc4)c3C[C@H]2CN1C(=O)c1ccccc1	–	–	·	–	–	·
O=C(CCc1ccc(O)cc1)c1c(O)cc(O)cc1O[C@@H]1O[C@H](CO)[C@@H](O)[C@H](O)[C@H]1O	–	–	·	–	?	–
NC1CCN(c2c(F)cc3c(=O)c(C(=O)O)cn(C4CC4)c3c2Cl)C1 (stereo not given)	–	·	·	·	·	·
N#Cc1ccc(C(c2nnnn2Cc2ccccc2)N2CCCC2)cc1 (stereo not given)	–	–	–	–	–	–
Cc1cc(C)n2c(SCC(=O)Nc3cc(C)on3)nnc2n1	?	–	-100	–	?	–
CNC1=CN=C(c2ccccc2)c2cc(Cl)ccc2N1	–	–	·	–[0.00818 µM]	–	·
Nc1nnc(SCCCC(=O)c2ccc(Br)cc2)s1	–	–	–	–	3.5µM	–
Cc1nnc(SCC(=O)OC2CC(C)CCC2C(C)C)[nH]c1=O (stereo not given)	?	–	–	–	–	–
N#Cc1cn(-c2ccccc2)nc1-c1ccccc1	–	–	–	–	–	–
Cc1noc(/C=C/c2ccco2)c1S(=O)(=O)N1CCC(C(=O)N2CCc3ccccc3C2)CC1	?	–	–	–	20µM	–
COc1ccc(/C=N/Nc2nc(-c3cccnc3)nc3ccccc23)c(OC)c1	–	·	·	·	·	·
CCOC(=O)c1c(C)cccc1OCC(N)=O	–	–	-100	–	–	–
Cc1cccc(C)c1NC(=S)Nc1ccc(Cl)c(Cl)c1	22µM	–	·	·	·	·
Cc1ccc(S(=O)(=O)NC2CCCCC2)c2nsnc12	16µM	–	–	–	–	·
SMILES	ALDH1A1 inh	IMPase Li cell	PNC assembly inh	ALOX12 inhib	HPGD block	IMPase cell inh
Cc1cccc(-n2ncc3c(NCc4cccs4)ncnc32)c1	?	–	–	–	?	–
O=C(CNc1cccc2ccccc12)N/N=C/c1ccc([N+](=O)[O-])o1	–	–	–	–	–	–
CCCS(=O)(=O)c1nc(S(=O)(=O)c2ccc(C)cc2)c(NCCCN(C)C)s1	?	–	·	·	·	·
CCCCCn1c(CN(C)Cc2ccccc2)nc2c1c(=O)n(C)c(=O)n2C	10µM	–	?	–	–	–
COc1cc(/C=C2\S/C(=N/S(=O)(=O)c3ccccc3)NC2=O)c([N+](=O)[O-])cc1OC	–	–	–	–	7.1µM	–
Cc1ccc(NC(=S)NNC(=O)Nc2ccccc2)cc1	2.2µM	–	·	·	·	·
CCOC(=O)C1=C(c2ccccc2)NC(=O)NC1c1ccc(N(C)C)cc1 (stereo not given)	14µM	–	-100	–	–	–
N#C/C(=C\c1cccc(Oc2ccccc2)c1)C(=O)N1CCOCC1	–	–	·	·	·	·
COc1ccc(-n2c(=O)c(-c3cccs3)nc3cnc(Oc4ccccc4)nc32)cc1	–	–	·	–	–	·
CC(C)(C)c1ccc(S(=O)(=O)Nc2ccc3c(c2)COC3=O)cc1	4.47µM	–	·	·	·	·
CSc1nc(N)nc(SCC(=O)Nc2ccc(Cl)cc2)c1C#N	?	–	?	–	?	–
COc1cccc(C(=O)NCCC2=CCCCC2)c1OC	?	–	–	–	–	–
O=C(NCCC1=CCCCC1)C1CCN(S(=O)(=O)N2CCCC2)CC1	?	–	·	·	·	·
N#Cc1cccc(-c2cc(NCc3ccccc3)ncn2)c1	?	–	·	·	·	·
Cc1ccc(Cn2nnc3c(=O)[nH]c(C(=O)NCc4ccco4)nc32)cc1	–	–	–	–	–	–
COc1cc(C2c3c(oc4ccccc4c3=O)C(=O)N2c2nnc(C(C)C)s2)cc(OC)c1OC (stereo not given)	·	·	·	·	·	–
O=C(Nc1ccccc1N1CCCCC1)c1ccc(-c2cccc(Cl)c2)o1	–	–	–	–	?	·
O=c1c(-c2cccs2)nc2cnc(N3CCNCC3)nc2n1CCc1ccccc1	?	–	·	·	·	·
CCN(CC)c1ccc2c(c1)CCCN2	25µM	–	–	–	–	–
Cc1cccc(OCC(=O)Nc2cc(S(=O)(=O)N3CCCCC3)ccc2N2CCN(C)CC2)c1	11.2µM	–	·	·	·	·
COc1ccccc1Cn1c(SCC(N)=O)nc2c(oc3ccccc32)c1=O	1.26µM	–	·	·	·	·
C=CCSSSCC=C	12.6µM	–	·	–	28.2µM	·
CC(C)(C)C(=O)Cn1ncc(Br)c(Br)c1=O	7.94µM	–	·	·	·	·
CC1=C(C(=O)OC2CCCC2)C(c2ccc(C)o2)C2=C(CC(c3cccs3)CC2=O)N1 (stereo not given)	14.1µM	–	?	–	–	–
CC(C)(C)NC(=O)CSc1nc(O)cc(=O)[nH]1	–	–	–	–	–	·
SMILES	ALDH1A1 inh	IMPase Li cell	PNC assembly inh	ALOX12 inhib	HPGD block	IMPase cell inh
COc1cccc2[nH]c(C(=O)NN)c(N)c12	28µM	·	·	·	·	·
COc1ccc(C(=O)N2CCC3(CCN(C(=O)Nc4cccc(C#N)c4)CC3)CC2)cc1	–	–	·	–	–	·
CCCCN1C(=O)/C(=C2\SC(N3CCCCC3)=NC2=O)c2ccccc21	10µM	–	–	–	22.4µM	–
Cc1cccc(OCC(=O)NNC(=O)c2cc3ccccc3oc2=O)c1	?	–	–	–	–	–
COC(=O)c1ccc(C(NC(=O)OCc2ccccc2)/C(F)=C/[C@@H](C)C(=O)N[C@@H](CO)Cc2ccccc2)cc1 (stereo not given in full)	–	–	·	–	–	·
CN(C)CCNCCN	–[13.5 µM]	–	·	–[11.4 µM]	–	·
CC1CCc2c(C(=O)Nc3nccs3)csc2C1 (stereo not given)	–	–	–	–	7.1µM	–
